Measured values: the supplement of paper PMC10338343
± gives the standard deviation. Over roughly 8,200 sequences, “pre-steady-state target cleavage rate” has its median near 0.024; the highest 2% begin near 1.3. Shown is part of a subset that was picked to be rich in the highest values.

Test system: MIWI (PIWIL1) piRISC loaded with L1MC piRNA (30 nt)
Test: pre-steady-state target cleavage rate (min^-1); MIWI and MILI are mouse PIWI proteins and EfPiwi is from a freshwater sponge; tags in brackets are library labels; higher = faster piRNA-guided slicing of the target
Settings: guide: L1MC piRNA 5'p-UAACUAAAUACUAUGCAAGCUGUAGGUCCU
Outline: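 Sequencing of uncleaved targets, normalised to depth and to weakly complementary targets, was the readout of this Cleave-'n-Seq assay. A transcribed, DNA-blocked target RNA library (0.1 nM) was mixed with 1 nM active affinity-purified piRISC carrying one synthetic guide, with or without 500 nM GTSF1 partner protein, in HEPES–potassium acetate buffer at 33 °C for 0–8 or 0–960 min. Three trials were pooled, k3 was capped at 0.0001 min^-1, and a burst-and-steady-state fit gave the pre-steady-state cleavage rate.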

[1] = auxiliary factor: 500 nM mouse GTSF1
[2] = auxiliary factor: none (no GTSF1)

Sequence	pre-steady-state target cleavage rate [1]	pre-steady-state target cleavage rate [2]
UGGACCUCAGCUUGCAUAGUAUUUAGUUA	1.43 ± 0.094	0.055 ± 0.011
UCCUGCUACACCUUGCAUAGUAUUUACAAA	0.245 ± 0.056	–
UCGUACCUACAGCUUGCAUAGUAUUUAGUUA	0.909 ± 0.034	0.0778 ± 0.016
UCCUGGAUCUAGCUUGCAUAGUAUUUAGUUA	0.86 ± 0.04	0.0445 ± 0.011
UGGACCGUACAGCUUGCAUAGUAUUUAGUUA	1.24 ± 0.06	0.064 ± 0.0096
AGGACCUACAGCUUGCAUAGUAUAUUCAAA	0.419 ± 0.072	–
AGGACCUACACCUUGCAUAGUAUUAAGUUA	0.627 ± 0.054	0.0334 ± 0.0069
UCGACCUACGGCUUGCAUAGUAUUUAGUUA	1.35 ± 0.053	0.069 ± 0.011
AGGACCUACAGCUUGGAUAGUAUUUUGUUA	1.05 ± 0.077	0.0416 ± 0.0083
AGGACCUUCAGCUUGGAUAGUAUUUAGUUA	1.48 ± 0.052	0.0657 ± 0.012
AGGACCUACAGCUUGACAUAGUAUUUAGUUA	1.07 ± 0.093	0.0105 ± 0.0047
UCCUGCCACAGCUUGCAUAGUAUUUAGUUA	1.2 ± 0.051	0.0769 ± 0.013
UGCACCUAGAGCUUGCAUAGUAUUUAGUUA	1.2 ± 0.25	0.0155 ± 0.0045
UCCUGGAUGAGCUUGCAUAGUAUUAUGAAA	0.0112 ± 0.0054	–
UCCUGGAUGAGCUUGCAUACUAUUUAGAUA	0.0538 ± 0.017	0.00863 ± 0.0041
UCCUGCUACAGCUUGCAUUGAAUUUAGUUA	0.168 ± 0.012	0.00991 ± 0.0044
AGGACGAACAGCUUGCAUAGUAUUUACAAA	0.245 ± 0.037	0.00641 ± 0.0027

Sequence	pre-steady-state target cleavage rate [1]	pre-steady-state target cleavage rate [2]
UCCGCCUACAGCUUGCAUAGUAUUUAGUUA	1.23 ± 0.05	0.0714 ± 0.011
UCCUGGAUGUGCUUGCAUAGUAAUUAGUUA	0.0816 ± 0.011	0.0162 ± 0.0045
UGGACCUAGUGCUUGCAUAGUAUUUAGUUA	0.979 ± 0.061	0.0419 ± 0.0095
UCCUGCUACAGCUUGCAUAUUAUUUAGUUA	1.31 ± 0.066	0.0449 ± 0.0088
UCCUCGUACAGCUUGGAUAGUAUUUAGUUA	1.22 ± 0.062	0.0636 ± 0.011
AGGAGGAACAGCUUGCAUAGUAUUUAGUUA	1.41 ± 0.065	0.0955 ± 0.019
UCGAGCUACAGCUUGCAUAGUAUUUAGAUA	0.443 ± 0.041	0.0206 ± 0.0046
UGGACCCUACAGCUUGCAUAGUAUUUAGUUA	1.42 ± 0.074	0.0808 ± 0.015
AGGAGGUACAGCUUGCAUAGUAUUUAGUAA	0.803 ± 0.079	0.0437 ± 0.0095
UCCUCUCUACAGCUUGCAUAGUAUUUAGUUA	0.797 ± 0.038	0.0529 ± 0.0081
UCCUGGUACAGCAUGCAUAGUAUUUAGUAA	0.377 ± 0.04	0.00875 ± 0.0024
UGGACCUCCAGCUUGCAUAGUAUUUAGUUA	1.39 ± 0.054	0.08 ± 0.014
UCCUGGAACUCGUUGCAUAGUAUUUAGUAA	0.071 ± 0.011	0.00318 ± 0.0021
AGGAGCUAGAGCUUGCAUAGUAUUUAGUUA	0.922 ± 0.049	0.0536 ± 0.0099
UCCUGGUACAGCUUGCAUAGUAUUAUGAAA	0.119 ± 0.037	–
AGGUCCUACAGCUUGCAUAGUAUUUACAAA	0.428 ± 0.076	0.00841 ± 0.003
UCCUGCUACAGCGUGCAUAGUAUUUAGUUA	1.27 ± 0.074	0.0183 ± 0.005
